Results from PubChem BioAssay AID1159580 (chemical genetic matrix, 2015).
Out of some 5,500 compounds screened, about 2,000 (36%) were called active. Inconclusive results (about 18%) are left out. No stated cut-off is given here; in the data, active means normalized growth mostly below about 0.91 (no sharp cut-off); inconclusive means no clear call, values can overlap the other calls; inactive means mostly above about 0.92. Some of the results follow.

Experiment: chemical genetic growth profiling, strain panel (AID 1159580);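 further: tested at 20 µM; growth read once vehicle control cultures reached saturation at 30 °C; 1 = growth at the plate median or of vehicle wells; lower values mean less growth of the strain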
Conditions: growth OD
[1] = S. cerevisiae deletion strains, locus YAL013W, strain DEP1, active compounds read low
[2] = S. cerevisiae deletion strains, locus YBR229C, strain ROT2, active compounds read low
[3] = S. cerevisiae deletion strains, locus YCL061C, strain MRC1, active compounds read low
[4] = S. cerevisiae deletion strains, locus YDL101C, strain DUN1, active compounds read low
[5] = S. cerevisiae deletion strains, locus YDR150W, strain NUM1, active compounds read low
[6] = S. cerevisiae deletion strains, locus YEL061C, strain CIN8, active compounds read low
[7] = S. cerevisiae deletion strains, locus YGR078C, strain PAC10, active compounds read low
[8] = S. cerevisiae deletion strains, locus YHR030C, strain SLT2, active compounds read low
[9] = S. cerevisiae deletion strains, locus YHR087W, strain rtc3, active compounds read low
[10] = S. cerevisiae deletion strains, locus YJR043C, strain POL32, active compounds read low
[11] = S. cerevisiae deletion strains, locus YJR075W, strain HOC1, active compounds read low
[12] = S. cerevisiae deletion strains, locus YLR058C, strain SHM2 (second series), active compounds read low
[13] = S. cerevisiae deletion strains, locus YLR085C, strain ARP6, active compounds read low
[14] = S. cerevisiae deletion strains, locus YLR262C, strain YPT6, active compounds read low
[15] = S. cerevisiae deletion strains, locus YML094W, strain GIM5, active compounds read low
[16] = S. cerevisiae deletion strains, locus YMR219W, strain ESC1, active compounds read low
[17] = S. cerevisiae deletion strains, locus YMR263W, strain SAP30, active compounds read low
[18] = S. cerevisiae deletion strains, locus YNL153C, strain GIM3, active compounds read low
[19] = S. cerevisiae deletion strains, locus YNL298W, strain CLA4 (second series), active compounds read low
[20] = S. cerevisiae deletion strains, locus YNL322C, strain KRE1, active compounds read low
[21] = S. cerevisiae deletion strains, locus YNR030W, strain Alg12, active compounds read low
[22] = S. cerevisiae deletion strains, locus YOL006C, strain TOP1, active compounds read low
[23] = S. cerevisiae deletion strains, locus YPL055C, strain LGE1, active compounds read low
[24] = S. cerevisiae deletion strains, locus YPL241C, strain CIN2, active compounds read low
[25] = S. cerevisiae deletion strains, locus YPR135W, strain CTF4, active compounds read low
[26] = S. cerevisiae strains, strain wild type, active compounds read low
[27] = S. cerevisiae deletion strains, locus YKL190W, strain CNB1, active compounds read low
[28] = S. cerevisiae deletion strains, locus YLR039C, strain RIC1, active compounds read low

Measured: normalized growth

CCOC(=O)C(=CNNC(=O)c1ccccc1-n1cccc1)C(=O)OCC
inactive: [1] 0.993 | [2] 1.01 | [3] 1.01 | [4] 1.03 | [5] 1.01 | [6] 0.955 | [7] 1.01 | [8] 1.01 | [9] 0.974 | [10] 1.01 | [11] 1.01 | [12] 0.994 | [13] 0.996 | [14] 0.912 | [15] 0.997 | [16] 1.01 | [17] 1 | [18] 0.999 | [19] 1.01 | [20] 0.981 | [21] 1.02 | [22] 0.986 | [23] 0.975 | [24] 1.04 | [25] 1.04 | [26] 0.935

CCOC(=O)C(=CNc1cccc(C#N)c1)C(=O)OCC
inactive: [1] 1.01 | [2] 0.987 | [3] 1 | [4] 1 | S. cerevisiae deletion strains, locus YDL134C, strain PPH21, active compounds read low 0.994 | [5] 0.992 | [6] 0.957 | [7] 1.01 | [8] 0.942 | [9] 0.973 | [10] 1.02 | [11] 0.981 | [27] 0.98 | [28] 0.988 | [12] 0.995 | [13] 0.977 | [14] 0.962 | [15] 0.963 | [16] 0.997 | [17] 1.01 | S. cerevisiae deletion strains, locus YNL128W, strain TEP1, active compounds read low 1.01 | [18] 1.01 | [19] 0.999 | [20] 0.997 | [21] 1.03 | [22] 0.91 | [23] 0.934 | [24] 1.01 | [25] 1.03 | [26] 0.994

CCOC(=O)C(=CNc1ccccc1N1CCOCC1)C(=O)OCC
active: [13] 0.722 | [25] 0.52
inactive: [1] 0.96 | [2] 0.989 | [3] 0.978 | [4] 0.958 | [5] 0.939 | [6] 1 | [7] 0.963 | S. cerevisiae deletion strains, locus YGR229C, strain SMI1, active compounds read low 0.978 | [8] 0.759 | [9] 0.999 | S. cerevisiae deletion strains, locus YJL187C, strain SWE1, active compounds read low 0.979 | [10] 0.967 | [11] 0.991 | [27] 0.955 | [28] 0.9 | [12] 0.971 | [14] 0.915 | [15] 0.958 | [16] 0.981 | [17] 0.968 | [18] 0.986 | [19] 0.916 | [20] 0.975 | [21] 0.937 | [22] 0.825 | [23] 0.987 | [24] 0.938
